From PubChem BioAssay AID434994 (NMMLSC, 2010)
The list shows a part of the results. Unmarked numbers belong to inactive results. Activity calls are given as the source filed them.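 The calls were made as follows: active = superoxide signal below 65% of the plate average of sample wells; inactive = the rest.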

assay: retest of yeast aging ROS inhibitors – cherry picked compounds, confirmation (AID 434994);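 also: cells aged with compound for 7 days at 30 degrees C before staining; 100% equals mean DHE fluorescence of all compound wells on the plate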; conditions: S. cerevisiae aging, superoxide DHE fluorescence; at 10 µM; hits give low values

Structure (SMILES) | superoxide response (% of plate)
Cc1ccc2cccc(S(=O)(=O)N3CCN(c4ccccc4F)CC3)c2n1 | 119%
COc1ccc(C)cc1S(=O)(=O)Nc1cccc(Cl)c1Cl | 96.3%
NC(=S)Nc1c(Cl)cccc1Cl | 109%
COc1cccc(NC(=O)NCCN2CCCCC2)c1 | 101%
CC(=O)NC1=NN(C(C)=O)C(C)(CCS(=O)(=O)c2ccc(Cl)c(Cl)c2)S1 (configuration not stated) | 101%
CN1CCN(c2cc3c(cc2F)c(=O)c(C(=O)O)cn3CCF)CC1 | 116%
CCn1c2ccccc2c2cc(NC(=O)CNC)ccc21 | 107%
Cc1ccc(-c2nc(CS(=O)CC(=O)N3CCN(c4ncccn4)CC3)c(C)o2)cc1 (configuration not stated) | 92.5%
O=C(Nc1ccccc1N1CCCC1)c1ccc2ccccc2c1 | 95.3%
COc1cc(NC(=O)CSc2ccc(-c3cccnc3)nn2)cc(OC)c1 | 123%
Cc1ccc(C23CC4CC(CC(C(=O)NCC(=O)O)(C4)C2)C3)cc1 | 106%
COc1cc(-c2nnn(CC(=O)NCc3ccccc3)n2)cc(OC)c1OC | 100%
O=C(CSCc1ccccc1)Nc1ccccc1 | 107%
CCCC(C)C(=O)OCC(=O)Nc1c(Br)cc(C)cc1Br (configuration not stated) | 101%
CNC(=O)c1cccc2nc3ccccc3nc12 | 79.8%
CC1CCCN(S(=O)(=O)c2ccc(C(=O)Nc3nnc(-c4ccncc4)o3)cc2)C1 (configuration not stated) | 111%
O=C(CN1CCN(c2ccccn2)CC1)Nc1ccc(Br)cc1 | 111%
O=C(O)C1CCCN1S(=O)(=O)c1ccc(Br)cc1 (configuration not stated) | 105%
O=C(O)c1ccc(F)c(S(=O)(=O)Nc2ccccc2)c1 | 101%
Cc1ccccc1NC(=O)NCC1CCN(Cc2cccc(Cl)c2)CC1 | 94.6%
Cc1cc(=O)n2[nH]c(-c3cccc(Cl)c3)cc2n1 | 98.1%
Cc1ccc(-c2nn(C(C)(C)C)c3ncnc(N)c23)cc1 | 42.9% (active)
